Among the data in PubChem BioAssay (EPA / NIEHS) are outcome and AC50 values, retold here.

For experiment [1], the target named is Beta-2 adrenergic receptor (Homo sapiens) (UniProt P07550). The experiment is described as follows: NVS_GPCR_hAdrb2: NovaScreen (NVS) G Protein-Coupled Receptor Assay for human Adrenergic, Beta 2 Receptor (Adrb2) (AID 2283261). In short, it runs like this: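 Compounds screened in duplicate at 25 uM, then actives in concentration series. Human beta-2 receptor from CHO material, cell-free; radioligand displacement after 1 h measured by filtration and scintillation against DMSO baseline.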
Beta-2 adrenergic receptor (Homo sapiens), sequence (P07550 whole entry, looked up): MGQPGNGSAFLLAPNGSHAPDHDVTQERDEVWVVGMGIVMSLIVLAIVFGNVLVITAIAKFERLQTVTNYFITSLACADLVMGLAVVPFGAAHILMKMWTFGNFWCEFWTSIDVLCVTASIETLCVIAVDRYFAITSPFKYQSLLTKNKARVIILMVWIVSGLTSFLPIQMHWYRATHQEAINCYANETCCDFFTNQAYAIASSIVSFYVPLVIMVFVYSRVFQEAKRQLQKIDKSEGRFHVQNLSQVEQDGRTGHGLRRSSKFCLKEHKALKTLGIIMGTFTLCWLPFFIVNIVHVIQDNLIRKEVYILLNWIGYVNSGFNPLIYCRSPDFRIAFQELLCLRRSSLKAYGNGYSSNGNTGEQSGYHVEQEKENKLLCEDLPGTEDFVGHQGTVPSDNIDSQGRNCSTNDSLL

Experiment [2] concerns the target human Dopamine Receptor D2 (DRD2), DRD2 (gene 1813) (UniProt P14416). The experiment is described as follows: NVS_GPCR_hDRD2s: NovaScreen (NVS) G Protein-Coupled Receptor Assay for human Dopamine Receptor D2 (DRD2) (AID 2283266). In short, it runs like this:
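Test compound (25 uM, duplicate in the primary screen; concentration series at follow-up) competed with radioligand for human DRD2 in CHO-derived membrane protein. Filter-based scintillation counting was done 1.5 hours after dosing, with loss of signal analysed against DMSO.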

Experiment [3] has as its target Muscarinic acetylcholine receptor M1 (Homo sapiens) (UniProt P11229). The experiment can be described thus: NVS_GPCR_hM1: NovaScreen (NVS) G Protein-Coupled Receptor Assay for human Muscarinic, M1 Receptor (AID 2283270). In short, it runs like this:
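Actives from a duplicate 25 uM single-point screen were retested in concentration series. Binding measured as displacement of a radioligand from CHO-derived receptor preparation, 1 h incubation, filtration and scintillation counting, analysed as signal loss against DMSO.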

Experiment [4] deals with Muscarinic acetylcholine receptor M3 (Homo sapiens) (UniProt P20309). The experiment can be described thus: NVS_GPCR_hM3: NovaScreen (NVS) G Protein-Coupled Receptor Assay for human Muscarinic, M3 Receptor (AID 2283272). The gist of the method: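 Radioligand displacement binding on human M3 receptor in CHO-derived membranes, 1 h incubation, filter-based scintillation counting. Primary screen in duplicate at 25 uM; actives followed up in concentration series; loss of signal versus DMSO.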
Muscarinic acetylcholine receptor M3 (Homo sapiens), sequence (P20309 whole entry, looked up): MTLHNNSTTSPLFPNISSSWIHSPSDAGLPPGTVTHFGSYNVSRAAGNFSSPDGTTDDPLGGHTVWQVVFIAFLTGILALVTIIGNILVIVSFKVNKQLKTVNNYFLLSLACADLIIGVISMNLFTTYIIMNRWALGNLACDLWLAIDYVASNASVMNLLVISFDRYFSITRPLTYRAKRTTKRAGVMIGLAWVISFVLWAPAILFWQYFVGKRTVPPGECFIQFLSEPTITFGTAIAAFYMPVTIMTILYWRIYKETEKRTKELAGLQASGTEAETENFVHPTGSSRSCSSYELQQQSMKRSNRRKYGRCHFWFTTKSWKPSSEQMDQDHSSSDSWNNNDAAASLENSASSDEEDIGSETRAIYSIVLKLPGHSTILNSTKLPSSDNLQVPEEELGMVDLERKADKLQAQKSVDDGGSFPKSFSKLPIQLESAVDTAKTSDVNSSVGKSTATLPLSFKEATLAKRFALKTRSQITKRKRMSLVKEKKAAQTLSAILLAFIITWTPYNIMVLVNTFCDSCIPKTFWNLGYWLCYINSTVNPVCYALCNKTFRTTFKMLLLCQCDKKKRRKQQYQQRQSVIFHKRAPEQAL

The target in experiment [5] is human Adrenergic, Beta 3 Receptor (Adrb3), ADRB3 (gene 155) (UniProt P13945). The experiment can be described thus: NVS_GPCR_hAdrb3: NovaScreen (NVS) G Protein-Coupled Receptor Assay for human Adrenergic, Beta 3 Receptor (Adrb3) (AID 2283262). The method, then: NVS_GPCR_hAdrb3 is a biochemical, single-readout assay that uses extracted gene-proteins from SK-N-MC pretreated with isoproteronol and 8-bromo-cAMP in a cell-free assay. Measurements were taken 1 hour after chemical dosing in a 48-well plate.NVS_GPCR_hAdrb3 is one of one assay component(s) measured or calculated from the NVS_GPCR_hAdrb3 assay. It is designed to make measurements of radioligand binding, a form of binding reporter, as detected with scintillation counting signals by Filter-based radiodetection technology.Data from the assay component NVS_GPCR_hAdrb3 was analyzed into 1 assay endpoint. This assay endpoint, NVS_GPCR_hAdrb3, was analyzed in the positive analysis fitting direction relative to DMSO as the negative control and baseline of activity. Using a type of binding reporter, loss-of-signal activity can be used to understand changes in the binding as they relate to the gene ADRB3. Furthermore, this assay endpoint can be referred to as a primary readout, because the performed assay has only produced 1 assay endpoint. To generalize the intended target to other relatable targets, this assay endpoint is annotated to the gpcr intended target family, where the subfamily is rhodopsin-like receptor. […]
human Adrenergic, Beta 3 Receptor (Adrb3), ADRB3 (gene 155), sequence (P13945 whole entry, looked up): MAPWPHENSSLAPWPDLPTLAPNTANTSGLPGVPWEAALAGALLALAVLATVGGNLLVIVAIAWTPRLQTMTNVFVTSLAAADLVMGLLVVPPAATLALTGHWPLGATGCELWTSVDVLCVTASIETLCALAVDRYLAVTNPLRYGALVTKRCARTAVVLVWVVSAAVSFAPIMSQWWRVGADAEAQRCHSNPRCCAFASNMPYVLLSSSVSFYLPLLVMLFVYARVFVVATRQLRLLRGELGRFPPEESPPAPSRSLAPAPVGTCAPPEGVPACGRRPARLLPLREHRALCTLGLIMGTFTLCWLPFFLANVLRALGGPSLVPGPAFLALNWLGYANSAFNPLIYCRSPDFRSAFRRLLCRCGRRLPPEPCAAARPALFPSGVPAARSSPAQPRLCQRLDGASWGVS

Experiment [6] has as its target human Dopamine Receptor D4.4 (DRD4.4), DRD4 (gene 1815) (UniProt P21917). The experiment is described as follows: NVS_GPCR_hDRD4.4: NovaScreen (NVS) G Protein-Coupled Receptor Assay for human Dopamine Receptor D4.4 (DRD4.4) (AID 2283264). The gist of the method:
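Filter-binding assay with a tritiated or iodinated ligand, cell-free receptor prepared from CHO, 1 hour. Loss of bound radioactivity versus DMSO; single 25 uM duplicate screen, then concentration-response for actives.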

In experiment [7] the target is human Endothelin Receptor Type A (ETA), EDNRA (gene 1909) (UniProt P25101). The experiment can be described thus: NVS_GPCR_hETA: NovaScreen (NVS) G Protein-Coupled Receptor Assay for human Endothelin Receptor Type A (ETA) (AID 2283265). The gist of the method: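 Binding of radioligand to membrane protein extracted from SH-SY5Y cells was read by filtration and scintillation after 3 h. Compounds were screened at 25 uM in duplicate, with hits followed up in singleton concentration series to 50 uM.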
human Endothelin Receptor Type A (ETA), EDNRA (gene 1909), sequence (P25101 whole entry, looked up): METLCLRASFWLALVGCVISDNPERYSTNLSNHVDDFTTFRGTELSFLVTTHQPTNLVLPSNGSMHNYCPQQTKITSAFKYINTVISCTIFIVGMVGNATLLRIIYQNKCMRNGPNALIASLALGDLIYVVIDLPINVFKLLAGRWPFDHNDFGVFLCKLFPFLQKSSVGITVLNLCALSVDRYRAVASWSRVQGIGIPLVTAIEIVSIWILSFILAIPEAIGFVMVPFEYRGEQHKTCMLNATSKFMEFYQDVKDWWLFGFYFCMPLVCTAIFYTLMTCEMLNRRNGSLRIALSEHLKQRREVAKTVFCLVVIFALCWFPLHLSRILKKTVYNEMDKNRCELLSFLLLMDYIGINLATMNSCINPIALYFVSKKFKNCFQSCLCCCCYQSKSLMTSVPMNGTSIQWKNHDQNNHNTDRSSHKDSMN

Experiment [8] addresses human Endothelin Receptor Type B (ETB), EDNRB (gene 1910) (UniProt P24530). The experiment can be described thus: NVS_GPCR_hETB: NovaScreen (NVS) G Protein-Coupled Receptor Assay for human Endothelin Receptor Type B (ETB) (AID 2283267). In short, it runs like this:
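Filter-based scintillation readout of radioligand displacement, 4 h, using membranes from human astrocytoma cells. Actives from a 25 uM duplicate screen were retested in concentration-response (top 50 uM) relative to DMSO baseline.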

In experiment [9] the target is Neuropeptide Y receptor type 2 (Homo sapiens) (UniProt P49146). The experiment is described as follows: NVS_GPCR_hNPY2: NovaScreen (NVS) G Protein-Coupled Receptor Assay for human Neuropeptide Receptor Y2 (NPY2) (AID 2283277). The method, then: NVS_GPCR_hNPY2 is a biochemical, single-readout assay that uses extracted gene-proteins from SK-N-MC in a cell-free assay. Measurements were taken 1 hour after chemical dosing in a 96-well plate.NVS_GPCR_hNPY2 is one of one assay component(s) measured or calculated from the NVS_GPCR_hNPY2 assay. It is designed to make measurements of radioligand binding, a form of binding reporter, as detected with scintillation counting signals by Filter-based radiodetection technology.Data from the assay component NVS_GPCR_hNPY2 was analyzed into 1 assay endpoint. This assay endpoint, NVS_GPCR_hNPY2, was analyzed in the positive analysis fitting direction relative to DMSO as the negative control and baseline of activity. […] Furthermore, this assay endpoint can be referred to as a primary readout, because the performed assay has only produced 1 assay endpoint. […]
Neuropeptide Y receptor type 2 (Homo sapiens), sequence (P49146 whole entry, looked up): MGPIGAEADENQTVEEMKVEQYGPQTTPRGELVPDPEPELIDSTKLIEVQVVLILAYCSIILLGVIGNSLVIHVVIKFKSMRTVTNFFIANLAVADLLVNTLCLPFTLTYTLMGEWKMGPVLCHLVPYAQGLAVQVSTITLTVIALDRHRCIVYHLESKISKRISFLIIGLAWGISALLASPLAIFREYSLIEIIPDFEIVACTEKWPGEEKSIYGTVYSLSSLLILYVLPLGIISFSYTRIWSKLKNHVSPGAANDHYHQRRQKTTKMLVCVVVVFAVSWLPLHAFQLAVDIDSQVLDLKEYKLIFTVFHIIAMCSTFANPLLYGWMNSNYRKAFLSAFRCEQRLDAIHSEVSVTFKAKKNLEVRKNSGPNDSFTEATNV
Binding assays used specific radioligands (tritiated, iodinated) with non-radioactive competitive displacement ligands in agonist or antagonist protocols (as indicated) and various reference compounds and inhibitors to titrate specific binding to receptors and transporters. Most enzyme assays (CYPs, kinases, phosphatases, proteases, HDACs) used recombinant protein and specific substrates (fluorescence mostly, some colorimetric and radioactive) and inhibitors, followed by a biochemical separation of substrate and product. […]

Molecules are shown by their SMILES. Records with an inconclusive call do not appear. Active and inactive are the calls of the source. Rule for the calls: active = hit-call score of the fitted dose curve at least 0.9, where 1 is the maximum; inconclusive = response in the unintended direction; inactive = score below 0.9.

A word on the AC50: it is the midpoint of the concentration-response curve, whichever way the signal moves.

human Dopamine Receptor D2 (DRD2), DRD2 (gene 1813), sequence (P14416 whole entry, looked up): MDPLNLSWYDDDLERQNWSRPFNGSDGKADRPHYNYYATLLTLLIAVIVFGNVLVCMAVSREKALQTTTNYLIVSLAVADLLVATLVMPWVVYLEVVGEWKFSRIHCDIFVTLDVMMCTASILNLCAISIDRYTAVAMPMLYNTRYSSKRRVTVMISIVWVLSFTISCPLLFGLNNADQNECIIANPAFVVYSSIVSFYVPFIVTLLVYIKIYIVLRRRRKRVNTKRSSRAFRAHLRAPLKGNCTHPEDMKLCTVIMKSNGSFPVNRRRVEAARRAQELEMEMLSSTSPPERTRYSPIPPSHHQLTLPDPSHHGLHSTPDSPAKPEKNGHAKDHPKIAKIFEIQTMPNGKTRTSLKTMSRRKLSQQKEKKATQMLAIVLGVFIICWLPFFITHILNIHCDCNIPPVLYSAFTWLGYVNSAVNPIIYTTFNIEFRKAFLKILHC
human Endothelin Receptor Type B (ETB), EDNRB (gene 1910), sequence (P24530 whole entry, looked up): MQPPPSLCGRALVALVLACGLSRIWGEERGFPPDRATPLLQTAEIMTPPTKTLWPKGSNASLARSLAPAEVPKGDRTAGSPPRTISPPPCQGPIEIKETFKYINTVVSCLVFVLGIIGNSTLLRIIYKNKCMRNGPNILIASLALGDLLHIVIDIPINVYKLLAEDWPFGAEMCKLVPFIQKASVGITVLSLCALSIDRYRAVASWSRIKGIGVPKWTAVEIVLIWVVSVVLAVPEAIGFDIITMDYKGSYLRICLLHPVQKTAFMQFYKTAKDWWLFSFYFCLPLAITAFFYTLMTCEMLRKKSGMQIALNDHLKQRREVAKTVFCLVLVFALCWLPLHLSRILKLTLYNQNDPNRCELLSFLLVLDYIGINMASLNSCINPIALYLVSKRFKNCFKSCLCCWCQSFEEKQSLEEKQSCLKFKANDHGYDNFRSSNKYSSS
Muscarinic acetylcholine receptor M1 (Homo sapiens), sequence (P11229 whole entry, looked up): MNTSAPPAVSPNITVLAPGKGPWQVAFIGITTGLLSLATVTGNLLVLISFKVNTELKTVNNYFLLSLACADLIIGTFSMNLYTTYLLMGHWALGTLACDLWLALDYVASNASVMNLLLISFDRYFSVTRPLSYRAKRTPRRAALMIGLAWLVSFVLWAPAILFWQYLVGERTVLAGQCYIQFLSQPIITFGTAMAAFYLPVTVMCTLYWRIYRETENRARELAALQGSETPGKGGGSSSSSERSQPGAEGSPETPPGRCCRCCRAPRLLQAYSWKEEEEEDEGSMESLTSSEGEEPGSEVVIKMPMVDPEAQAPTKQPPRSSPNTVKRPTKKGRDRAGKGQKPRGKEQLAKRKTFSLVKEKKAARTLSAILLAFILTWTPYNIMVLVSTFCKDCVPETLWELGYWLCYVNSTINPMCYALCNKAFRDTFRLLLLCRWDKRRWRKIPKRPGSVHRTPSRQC
human Dopamine Receptor D4.4 (DRD4.4), DRD4 (gene 1815), sequence (P21917 whole entry, looked up): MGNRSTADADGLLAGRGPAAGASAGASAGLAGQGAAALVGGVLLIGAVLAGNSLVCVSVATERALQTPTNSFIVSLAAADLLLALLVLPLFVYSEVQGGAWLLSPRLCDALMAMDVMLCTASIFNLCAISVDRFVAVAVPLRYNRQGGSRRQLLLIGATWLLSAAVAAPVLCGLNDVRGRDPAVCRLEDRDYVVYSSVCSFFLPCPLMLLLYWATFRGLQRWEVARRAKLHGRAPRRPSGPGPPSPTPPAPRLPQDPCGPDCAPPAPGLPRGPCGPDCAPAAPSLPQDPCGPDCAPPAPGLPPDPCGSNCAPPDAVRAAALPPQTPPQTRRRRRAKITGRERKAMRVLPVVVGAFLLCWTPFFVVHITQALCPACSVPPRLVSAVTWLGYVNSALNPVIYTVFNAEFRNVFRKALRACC

As to `COc1ccc(C(c2ccc(OC)cc2)C(Cl)(Cl)Cl)cc1`, the call in [1], in experiment [2], in experiment [3] and in experiment [4] was inactive.
Take `OC(c1ccc(Cl)cc1)(c1cncnc1)c1ccccc1Cl` (configuration not stated): the compound was called inactive in experiment [1].
With `O=C(Nc1ccccc1)Nc1ccnc(Cl)c1`, the call in experiment [5] was inactive.
On to `Cc1ccc(-c2c(Cl)nc(C#N)n2S(=O)(=O)N(C)C)cc1`, for which the compound was called inactive in experiment [6] and in experiment [2].
As for `C=CCC1=C(C)C(OC(=O)C2C(C=C(C)C)C2(C)C)CC1=O` (configuration not stated), the outcome in experiment [7] was inactive.
With `CC1COC(Cn2cncn2)(c2ccc(Oc3ccc(Cl)cc3)cc2Cl)O1` (configuration not stated), in [8], the compound was classed as inactive.
As for `CCCC1COC(Cn2cncn2)(c2ccc(Cl)cc2Cl)O1` (configuration not stated), in experiment [4], the AC50 is 4.96 µM (active).
On to `COc1nc(C)nc(NC(=O)NS(=O)(=O)c2ccccc2CCC(F)(F)F)n1`, for which the call in experiment [9] was inactive.
